These results are taken from PubChem BioAssay (NCI).

What all share (assay): NCI-60 one-dose screen, 48 h (100 = growth as untreated, 0 = no growth, -100 = all killed)
One test deals with T-47D breast. To be noted: 10 µM.
For the next test, the system named is MDA-MB-435 melanoma. To be noted: 10 µM.
In another test the test system is SW-620 colon. To be noted: 10 µM.
For another test, the system named is MCF7 breast. The settings on record: 10 µM unless noted.
The next test relates to HCT-116 colon. The settings on record: 10 µM.
A further test relates to HCC-2998 colon. The settings on record: 10 µM.
The test system of another test is KM12 colon. To be noted: 10 µM.
In the next test the test system is BT-549 breast. The settings on record: 10 µM.

About 83,000 compounds went through this panel and 20% of them were active in at least one assay; those are over-represented in the sample as a whole.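 Single-concentration screen, 48 h exposure, 96-well plates. Endpoint: percent growth. Below 10 = active.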 Unmarked numbers belong to inactive results. Activity calls are given as the source filed them.

Turning to `CCOC(=O)c1[nH]c(C)c(C(=O)O)c1C`, the growth in the test with T-47D breast was 109%; in the test with MDA-MB-435 melanoma, 110%; with SW-620 colon, 107%; in the test with MCF7 breast, 78.9%; in the test with HCT-116 colon it was 116%; in the test with HCC-2998 colon, 107%. Moreover, the growth in the test on KM12 colon was 110%.

As for `O=C(NCO)c1ccccc1`, the growth in the test with T-47D breast was 102%; in the test with MDA-MB-435 melanoma it was 108%; with MCF7 breast, 101%; in the test on HCT-116 colon it was 105%; with HCC-2998 colon it was 111%; in the test with KM12 colon it was 102%.

With `CCCCCCCCCCCCCCCCC1CC(=O)OC1=O` (stereo not drawn), the growth is 97.4% in the test on T-47D breast; 101% with MDA-MB-435 melanoma; 105% in the test on SW-620 colon; 98.5% in the test with MCF7 breast; 114% in the test on HCC-2998 colon; 108% in the test on KM12 colon.

Consider `CNC(=S)NC(C)(C)C`, for which the growth in the test on BT-549 breast was 89.5%; in the test with MDA-MB-435 melanoma, 106%; with SW-620 colon it was 103%; in the test with MCF7 breast it was 97.4%; in the test on HCT-116 colon, 102%; in the test on HCC-2998 colon it was 115%. In the test with KM12 colon, the growth is 106%.

Regarding `O=[N+]([O-])c1ccc(Cl)c(S(=O)(=O)O)c1`, the growth is 103% in the test on T-47D breast; 117% in the test with MDA-MB-435 melanoma; 107% in the test with SW-620 colon; 98.4% in the test on MCF7 breast; 104% with HCT-116 colon; 102% in the test with HCC-2998 colon. Besides, the growth in the test with KM12 colon was 105%.

In the case of `NC(C(=O)O)c1ccc([N+](=O)[O-])cc1` (stereo not drawn), the growth was 99.3% in the test on T-47D breast; 111% in the test with MDA-MB-435 melanoma; 109% in the test on SW-620 colon; 95.3% with MCF7 breast; 105% with HCT-116 colon; 111% in the test on HCC-2998 colon. For the same compound, the growth in the test with KM12 colon is 99.4%.

As to `CN(C)CCC(=O)c1ccc(O)cc1`, the growth is 96.4% in the test with T-47D breast; 110% with MDA-MB-435 melanoma; 107% in the test with SW-620 colon; 97.7% in the test with MCF7 breast; 106% in the test with HCT-116 colon; 104% in the test on HCC-2998 colon. In the test on KM12 colon, the growth is 99.9%.

Turning to `CC1(O)OC(COc2ccc(Cl)cc2)COC1O` (stereo not drawn), the growth with BT-549 breast was 112%; with MDA-MB-435 melanoma it was 106%; with SW-620 colon, 101%; in the test on MCF7 breast, 90.4%; in the test on HCT-116 colon, 103%; with HCC-2998 colon it was 109%. Moreover, the growth with KM12 colon was 108%.

With `Cc1cc(C)c(N)c(S(=O)(=O)O)c1`, the growth is 93.2% in the test on T-47D breast; 98.9% with MDA-MB-435 melanoma; 111% with SW-620 colon; 92.1% in the test with MCF7 breast; 93.6% in the test on HCT-116 colon; 91.2% with HCC-2998 colon. For the same compound, the growth in the test with KM12 colon was 115%.

For `O=[N+]([O-])c1ccc(N=Nc2ccc(O)c3ccccc23)cc1`, the growth is 9.85% (active) in the test on T-47D breast; 52.7% in the test on MDA-MB-435 melanoma; 34% in the test with SW-620 colon; 19.5% with MCF7 breast; 33.1% in the test on KM12 colon.

Turning to `CCn1c(=O)n(C)c2c(=O)n(C)c(=O)n(C)c21`, the growth was 101% with BT-549 breast; 98.6% in the test with MDA-MB-435 melanoma; 107% in the test with SW-620 colon; 103% in the test with MCF7 breast; 109% in the test on HCT-116 colon; 87.8% in the test with HCC-2998 colon.

On to `O=[N+]([O-])c1ccc(-c2noc(-c3cccs3)n2)cc1`, for which the growth was 78.3% with BT-549 breast; 94.2% in the test on MDA-MB-435 melanoma; 90.4% in the test on SW-620 colon; 63.2% in the test on MCF7 breast; 47.5% in the test on HCT-116 colon; 99.9% with HCC-2998 colon. Besides, the growth with KM12 colon was 88.5%.

As to `CCCC[P+](c1ccccc1)(c1ccccc1)c1ccccc1`, the growth was 26.5% in the test on T-47D breast; 17.8% with BT-549 breast; 24.1% in the test on MCF7 breast; 39.2% with HCT-116 colon; 32.2% in the test on HCC-2998 colon; 23.2% in the test on KM12 colon.

`CCOC(=O)c1cc(/C=C/c2cccc(Cl)c2)on1`: the growth with BT-549 breast was 87.2%; with MDA-MB-435 melanoma, 83%; with SW-620 colon, 84.2%; with MCF7 breast, 13.9%; in the test on HCT-116 colon, -57.7% (active); in the test with HCC-2998 colon it was 97.2%. In the test on KM12 colon, the growth is 57.4%.

Turning to `CN(C)C(C)(C)CC(C)(C)C`, the growth with T-47D breast is 104%; in the test with MDA-MB-435 melanoma, 109%; with MCF7 breast, 101%; with HCT-116 colon, 100%; in the test on HCC-2998 colon, 109%; in the test with KM12 colon, 93.6%.

For the compound `O=S(=O)(O)C(Nc1ccccc1)c1ccccc1` (stereo not drawn), the growth with T-47D breast was 93.7%; in the test on MDA-MB-435 melanoma it was 104%; in the test on SW-620 colon it was 102%; with MCF7 breast, 98.5%; with HCT-116 colon it was 103%; in the test with HCC-2998 colon it was -12.8% (active). The growth in the test on KM12 colon was 100%.

Take `Cc1ccc(C)n1-c1ccsc1C(=O)NNC(=O)C(Cl)Cl`: the growth is 112% in the test on BT-549 breast; 98.4% in the test on MDA-MB-435 melanoma; 102% in the test with SW-620 colon; 96.9% in the test on MCF7 breast; 105% in the test on HCT-116 colon; 105% in the test on HCC-2998 colon. Besides, in the test on KM12 colon, the growth was 101%.

For `Cc1cc(=O)cc(C)n1-c1ccccc1`, the growth in the test on T-47D breast is 91.7%; in the test on MDA-MB-435 melanoma it was 110%; in the test on SW-620 colon, 107%; in the test on MCF7 breast it was 94.4%; in the test on HCT-116 colon it was 98.4%; in the test on HCC-2998 colon, 107%. The growth in the test with KM12 colon is 104%.

`COc1ccc(C(C)C=O)cc1` (stereo not drawn): the growth is 97.9% in the test on T-47D breast; 113% in the test with MDA-MB-435 melanoma; 95.9% in the test on MCF7 breast; 101% with HCT-116 colon; 109% in the test on HCC-2998 colon; 107% in the test with KM12 colon.

On to `C=CC(=O)OCCCCCCCC`, for which the growth with T-47D breast is 105%; in the test with MDA-MB-435 melanoma it was 106%; in the test on SW-620 colon it was 103%; with MCF7 breast, 95.3%; with HCT-116 colon, 100%; with HCC-2998 colon it was 104%. Also, the growth with KM12 colon is 101%.

Turning to `O=C1C=CC(=O)N1c1ccc(I)cc1Cl`, the growth was 84.1% with T-47D breast; 107% with SW-620 colon; 98.1% with MCF7 breast; 96.9% in the test on HCT-116 colon; 95.7% in the test with HCC-2998 colon; 115% in the test with KM12 colon.
